Screens (PubChem)
TDP1 cell CPT = DT40-hTDP1 cell growth loss with CPT; chicken DT40 Tdp1-/-;hTDP1 cells + 20 nM CPT, ATP luminescence, 48 h; 420,000 tested, 12% active; Potency, µM (titrated, usually from 46.2 µM), for inactives: at the top dose activity change, negative = growth inhibition, hits mostly inhibitors; further: potency means the concentration at half of the fitted maximal effect; nearly all actives have a fitted effect of over 55% in size
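Cell growth measured by CellTiter-Glo luminescence after a minimum 48 h, 37 C compound exposure with 20 nM CPT in Tdp1-knockout DT40 cells stably expressing hTDP1, seeded 400/well; qHTS titration format.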
HT1080NT lethal = kills 2HG-producing HT-1080-NT fibrosarcoma cells; AID 686970; Potency, µM (doses to about 46.1 µM), for inactives: top-dose activity, negative = less viability, actives largely listed as cytotoxic; HT-1080-NT fibrosarcoma viability, CellTiter-Glo ATP luminescence, 48 h; 360,000 tested, 1.6% active;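 further: NT is the 2HG producing partner of a matched IDH1 knockdown line; potency means the concentration at half of the fitted maximal effect; 0% = DMSO-treated cells and -100% = media-only wells without cells; nearly all actives have a fitted effect of over 55% in size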
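Toxicity toward the 2HG-producing NT line was scored as %Activity, normalised to DMSO and no-cell wells, from CellTiter-Glo luminescence after 48 hours' treatment.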
IL1B secr inh = inhibitors of inflammasome signaling (IL-1 beta secretion). THP-1 LPS/ATP IL-1B secretion, AlphaLISA, 16 h; active compounds read low. activity change, % at 57.5 µM. 360,000 tested, 4.7% active. AID 743279; in the data active means activity change below about -50%; inconclusive means mostly about -30% to -49%
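Secreted IL-1B measured by AlphaLISA bead assay after 16 h compound exposure of THP-1 cells; compounds (final up to 57.5 uM) added 1 h before LPS (250 ng/mL) and ATP (1.25 mM) stimulation; lower signal means less secretion.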
DT40 TDP1 no CPT = qHTS for Inhibitors of human tyrosyl-DNA phosphodiesterase 1 (TDP1): qHTS in cells in absence of CPT. DT40 Tdp1-/- hTDP1 cells, no CPT, ATP luminescence, 48 h. Potency, µM (titrated, usually from 46.2 µM), without a hit: at the highest dose activity change, negative = growth inhibition, most hits filed as inhibitors. 420,000 tested, 15% active. AID 686978, 2013; further: potency means the concentration at half of the fitted maximal effect; nearly all actives have a fitted effect of over 55% in size
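Luminescent ATP content (CellTiter-Glo) served as the growth readout. Knockout chicken DT40 cells expressing human TDP1 were exposed to compounds without camptothecin for a minimum 48 hr at 37 °C.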
HT1080 IDH1KD tx = kills HT-1080 cells with IDH1 knockdown | HT-1080 IDH1 knockdown viability, ATP luminescence, 48 h | Potency, µM (series often up to 46.1 µM), for inactives: at the top dose activity, negative = toxicity, actives largely listed as cytotoxic | 360,000 tested, 2% active;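 further: potency means the concentration at half of the fitted maximal effect; 0% = DMSO wells and -100% = cell-free medium wells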
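% activity derives from luminescence (CellTiter-Glo), normalised to DMSO and no-cell wells. HT-1080-IDH1KD cells, 750/well, had 48 h compound exposure at 37 °C.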
Numbers without * were called inactive; ? = inconclusive; nt = no result given; [ ] = dose if it differs, or a comment. Compounds with a hit are over-represented: about 19% of the library has one in this group of screens. Unless noted, the call rests on the fitted dose curve; in most records, active means well fitted curve in the direction sought with a large enough effect; inconclusive means small, poorly fitted or top-dose-only effect, or another doubt; inactive means no such curve, though single readings can be large; an effect the other way counts as inactive or inconclusive. Unless noted, on the % scale 0 is the no-effect control and ±100 the full control effect.

SMILES	TDP1 cell CPT	HT1080NT lethal	IL1B secr inh	DT40 TDP1 no CPT	HT1080 IDH1KD tx
CCCn1nc(NC(=O)c2ccccn2)c2cc3cc(C)ccc3nc21	?	12%	-63*	?	3%
NS(=O)(=O)c1ccc(N/N=C/c2cn(-c3ccccc3)nc2-c2cccs2)cc1	5.2µM*	23µM*	-61*	2.9µM*	21µM*
O=C1CC(/C=C/c2ccncc2)=Nc2ccccc2N1	5.8µM*	?	nt	5.8µM*	?
NC(=O)c1nc(-c2ccc(F)c(F)c2)nc2c1[nH]c(=O)n2-c1cccc(Cl)c1	?	nt	nt	-17%	nt
O=C(N/N=C/c1ccccn1)c1ccc([N+](=O)[O-])cc1	1%	0%	-2	-9%	11%
C/C(=N/Nc1nc(-c2ccccc2F)nc2ccccc12)c1ccccc1O	7.3µM*	?	-4	9.2µM*	0%
Nc1cc(C(=O)OCC(=O)NCCNC(=O)COC(=O)c2ccc(Cl)c(N)c2)ccc1Cl	3%	5%	25	?	6%
Cc1nc2c(C(=O)O)cnn2c(C)c1Cc1ccccc1	-9%	nt	nt	-9%	nt
OCCc1ccc(O)c(-n2nc3ccccc3n2)c1	2%	13%	-14	2%	-8%
CC1CC1C(=O)Nc1nc(-c2ccccc2)cs1 (stereo not drawn)	5.2µM*	5%	9	5.8µM*	-4%
O=C(C1CCN(S(=O)(=O)c2ccc(F)cc2)CC1)N1CCCC(C(F)(F)F)C1 (stereo not drawn)	-6%	2%	2	-25%	1%
CCCN1CCC(CCOc2ccccc2)(C(=O)OCC)CC1	-6%	2%	1	1%	1%
COc1ccc2[nH]cc(CCNc3ncncc3-c3ccccc3Cl)c2c1	23µM*	nt	nt	?	nt
COc1ccc(NC(=O)CC2C(=O)N(c3cccc(OC)c3)C(=O)N2CCC2=CCCCC2)cc1 (stereo not drawn)	?	nt	nt	23µM*	nt
CCn1c(CNc2ccc(C)cc2)nnc1SCC(N)=O	-1%	7%	8	-11%	15%
NC(=O)c1ncn([C@@H]2O[C@H](CNCc3cccc(OC4CCCC4)c3)[C@@H](O)[C@H]2O)n1	-12%	10%	-1	-16%	7%
Cc1nn(C)c(NC(=O)c2ccccc2Cl)c1Cl	-2%	5%	-14	4%	12%
C[C@H]1[C@@H](Cc2cc(Cl)cc(Cl)c2)N(c2ccccc2)c2ccccc2CN1Cc1ccccc1	?	-21%	-1	-21%	-12%
Cc1ccc(-c2nnc(SCC(=O)NCCC(C)C)nc2-c2ccc(C)cc2)cc1	5.8µM*	nt	nt	13µM*	nt
Cc1c(C(=O)N2CCN(c3ccccn3)CC2)sc2ncnc(N3CCN(c4ccccc4)CC3)c12	?	-9%	-18	12µM*	-5%
O=S(=O)(NC1c2cccc3cccc(c23)C1N1CCNCC1)c1ccc(Cl)cc1 (stereo not drawn)	13µM*	18µM*	-60*	12µM*	21µM*
Cc1ccc(S(=O)(=O)c2nnn3c2nc(NCc2ccc(F)cc2)c2sccc23)cc1	-13%	nt	nt	?	nt
CCS(=O)(=O)c1ccc(C(=O)Nc2cccc(Cl)c2)c(Cl)c1Cl	?	-12%	?	21µM*	-19%
Cc1ccc2[nH]c(O)c(N=NC(=O)c3ccc(NS(=O)(=O)c4cccs4)cc3)c2c1	15µM*	6%	18	?	-4%
COc1ccc(-c2coc3cc(OC(C)=O)cc(OC(C)=O)c3c2=O)cc1	9%	nt	nt	10%	nt
Cc1ccc(/C=N/Nc2cccc3cccnc23)c(O)c1	-7%	-2%[9.24 µM]	0	?	?
COc1ccc(NC(=O)CCC2CCCCC2)cc1S(=O)(=O)N1CCCCC1	?	3%	-20	?	-22%
COC(=O)NCC(c1cccnc1)N1CCN(c2ccccc2F)CC1 (stereo not drawn)	2%	-1%	6	7%	1%
CC(=NNC(=S)Nc1ccc(C)cc1)c1ccccn1	0.018µM*	?	?	0.018µM*	?
